JMJD2A Tudor: inhibitors of human JMJD2A Tudor domain; O75164; AlphaScreen JMJD2A-Tudor / H3K4me3 peptide binding; Potency, µM (top dose mostly 114 µM), hits mostly inhibitors; hit rate 4.4% among 390,000; AID 504339; note: nearly all actives have a fitted effect of over 50% in size
L3MBTL1 block: L3MBTL1 (human) inhibition; AlphaScreen L3MBTL1–H3K9me1 peptide binding; Potency, µM (top dose mostly 57.1 µM), usual class: inhibitors; hit rate 0.66% among 230,000; note: nearly all actives have a fitted effect of over 60% in size
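L3MBTL1 (50 nM) pre-complexed 30 min with biotinylated H3(1-15)K9me1 peptide (75 nM), then compounds added for 30 min at room temperature; AlphaScreen streptavidin donor/nickel chelate acceptor beads (10 ug/mL final) read after 30 min dark incubation.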
G9a block: G9a (human) methyltransferase inhibition. Q96KQ7. G9a H3K9 monomethylation, AlphaScreen, 2 h. Potency, µM (series often up to 102 µM), most hits filed as inhibitors. hit rate 8.8% among 350,000; note: nearly all actives have a fitted effect of over 75% in size
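Methyltransferase reactions run at room temperature for 2 h (20 nM enzyme, 500 nM biotin-H3K9 peptide, 20 uM SAM) after a 15 min compound preincubation; product detected by AlphaScreen beads and anti-H3K9me1 antibody.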
HP1b binding inh: inhibitors of HP1-beta chromodomain binding to methylated histone tails; P83916; hit rate 0.56% among 390,000; Potency, µM (titrated, usually from 114 µM), actives largely listed as inhibitors; AID 540317; AlphaScreen HP1-beta / biotin-H3K9me3 peptide binding; note: nearly all actives have a fitted effect of over 70% in size
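HP1-beta protein (50 nM final) preincubated 30 min at room temperature with biotinylated H3(1-18)K9me3 peptide (50 nM) in PBS pH 7.4, 0.01% Tween-20, then compound added for 30 min. AlphaScreen streptavidin donor/nickel chelate acceptor beads (10 ug/mL final), 30 min dark, luminescence read.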
BAZ2B inh: BAZ2B (human) inhibition; Q9UIF8; AlphaScreen BAZ2B-H3K14Ac peptide displacement; Potency, µM (highest dose often 114 µM), most hits filed as inhibitors; hit rate 4.4% among 360,000; note: nearly all actives have a fitted effect of over 60% in size
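AlphaScreen displacement of biotin-H3(5-23)K14Ac peptide (50 nM final) from BAZ2B (50 nM final) in PBS pH 7.4, 0.01% Tween-20; complex preformed 30 min RT, then compounds (top 110 uM) 30 min RT, beads 20 min dark.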
A number is an active result; - = inactive; ? = inconclusive; . = not tested or not shown; ! = repeats disagree; [ ] = dose if it differs, or a comment. Rows were chosen to be rich in hits. Some 11% of all compounds tested hit in one or more screens of this group. Calls come from the whole dose curve; as a rule, active = well fitted inhibition curve with a large enough effect; inconclusive = small, poorly fitted or top-dose-only effect; inactive = no such curve, though single readings can be large or run the other way.

SMILES	JMJD2A Tudor	L3MBTL1 block	G9a block	HP1b binding inh	BAZ2B inh
COc1ccc2cc(CCNC(=O)c3ccco3)c(=O)[nH]c2c1	-	.	45µM	-	-
CCOC(=O)c1[nH]c2ccccc2c1NC(=O)CC(C)(C)C	-	.	50µM	-	-
NC(=O)/C(N=Nc1ccccc1)=N/Nc1ccccc1	?	-	-[2.33 µM]	-	-
CCc1ccc(CN(Cc2ccco2)C(=O)c2ccc(C)cc2)cc1	-	.	-	-	-
c1ccc(Cc2nnc3sc(-c4ccccn4)nn23)cc1	-	-	?	-	-
O=C(CCn1cnc(-c2ccccc2)c1-c1ccccc1)N/N=C/c1ccc(O)cc1	25µM	-	?	?	?
CC(=O)Nc1ccc(-n2cc(-c3ccccc3)[nH]c2=S)cc1	0.89µM	-	1.4µM	?	?
CCOC(=O)c1cc(-c2ccc(C)cc2)n(CCC(=O)Nc2nc3c(C)cccc3s2)c1C	?	.	?	-	?
COc1ccccc1Cc1nc2ccccc2[nH]c1=O	-	.	-	-	-
CCOc1ccc(OC(=O)c2sc3ncn(Cc4cccc(F)c4)c(=O)c3c2C)cc1	-	.	-	-	-
CCc1nnc(NC(=O)c2ccc(Cl)nc2)s1	-	-	?	-	-
Oc1ccc2ccccc2c1CN1CCCCC1	-	.	.	-	.
CCOC(=O)c1cc(C#N)c(SCC(N)=O)[nH]c1=O	-	-	13µM	-	-
O=C(c1cc(-c2ccccn2)nc2ccc(Cl)cc12)N1CCN(CCc2ccccc2)CC1	-	-	-	-	-
Cc1ccc2[nH]c(=O)c(CN(Cc3nnnn3Cc3ccccc3)C3CCCC3)cc2c1	-	-[11.4 µM]	8.9µM	-	-
COc1cccc(-n2c(Cn3nc(C(F)F)cc3C(F)F)n[nH]c2=S)c1	44.7µM	-	8.91µM	-	-
O=C(Cn1nnc(-c2cccs2)n1)NCc1ccco1	-	-	-	-	-
COc1ccccc1-c1noc(-c2ccc(N3CCOCC3)c([N+](=O)[O-])c2)n1	-	.	-	-	-
CCOc1cc2[nH]c(=O)n(CCC(=O)N3CCN(c4cccc(Cl)c4)CC3)c(=O)c2cc1OCC	-	.	-	-	-
C=CCNCCCCOc1ccc(OCc2ccccc2)cc1	35µM	-	10µM	-	50µM
CN(CC(=O)Nc1ccccc1C(F)(F)F)Cc1c(O)ccc2ccccc12	79µM	.	7.9µM	-	?
CC(C)(C)C(C(=O)n1cccc1C#N)c1ccccc1 (configuration not stated)	-	-	-[2.33 µM]	-	-
CC(=O)Nc1ccc(NC(=O)CSc2nc(N)c(NC(=O)c3ccco3)c(=O)[nH]2)cc1	-	.	-[12.7 µM]	-	50µM
c1ccc(OCCOCCN2CCOCC2)cc1	-	.	-	-	-
Cc1ccc2sc(N3CCN(CCNC(=O)c4ccco4)CC3)nc2c1C	?	-	45µM	-	?
SMILES	JMJD2A Tudor	L3MBTL1 block	G9a block	HP1b binding inh	BAZ2B inh
O=C(O)c1ccc(-n2c(=O)c3ccccc3c3ccccc3c2=O)cc1	-	-	-[0.501 µM]	-	89.1µM
CCOc1cccc(C2C=C(c3ccc4c(c3)OCO4)NC(c3ccc(Br)cc3)N2)c1O (configuration not stated)	-	.	.	-	.
CCc1nnc(NC(=O)C2Cc3ccccc3CN2S(=O)(=O)c2cccs2)s1 (configuration not stated)	-	-	14µM	-	-
Cc1ccc(C(C)C)cc1OCC(=O)NCCCn1ccnc1	-	-	.	-	.
CC1CCC2(CC1)NC(=O)N(CC(=O)c1cn(CCC#N)c3ccccc13)C2=O (configuration not stated)	-	-	-	-	-
Cc1cc(C(F)F)n2nc(C(=O)Nc3sc4c(c3C(N)=O)CCC4)nc2n1	-	-	39.8µM	-	-
COc1ccc(-n2cc(-c3ccccc3)[nH]c2=S)cc1	8.9µM	-	1.6µM	-	?
CCOC(=O)CCCCC(=O)c1[nH]c(=O)[nH]c1CSCCO	79.4µM	.	?	-	12.6µM
COc1ccc(Cc2nnc(SCC(=O)N3CCN(c4ccccc4)CC3)o2)cc1	-	-[11.4 µM]	?	-	-
Cc1[nH]c2ccccc2c1C(=O)C(=O)NC1CC(=O)N(c2ccc(F)cc2)C1 (configuration not stated)	-	-	50.1µM	-	-
COc1ccc(OC)c(CNC(=O)c2nn(C)c3c2CSc2ccccc2-3)c1	-	.	-	-	-
Cc1cc2c(c(=O)n1Cc1cccnc1)C(c1ccccc1)C(C#N)=C(N)O2 (configuration not stated)	-	-	-[2.33 µM]	-	-
O=C(c1cc(-c2cccc(Cl)c2)on1)N1CCCCC1	-	.	-	-	-
CCOC(=O)C(Cc1ccccc1)C(=O)Nc1ccc(N(CC)CC)cc1 (configuration not stated)	50µM	-	3.5µM	?	?
Cc1cc2cc(C(c3nnnn3Cc3ccccc3)N3CCc4ccccc43)c(=O)[nH]c2cc1C (configuration not stated)	?	.	?	-	?
CCCCN1C(=O)NC2NC(=O)NC21 (configuration not stated)	?	-	25.1µM	-	20µM
Cc1coc2c(C)c3oc(=O)c(CCC(=O)NCCCn4ccnc4)c(C)c3cc12	-	.	-[12.7 µM]	-	-
Cc1cc2c(s1)c1cnn(Cc3cccc(C)c3F)c(=O)c1n2C	-	.	.	.	.
CCc1ccc(NC(=O)c2noc3c2CCC3)cc1	56.2µM	.	-[12.7 µM]	-	50.1µM
CCOc1ccc(C(=S)N2CCCC2)c(OCC)c1	-	-	10µM	-	-
N#CCCN(Cc1ccccc1)C(=O)c1nccnc1C(=O)O	?	.	35.5µM	-	?
CCCCCSc1nc2c(cnn2-c2ccccc2)c(=O)[nH]1	-	-	-	-	-
CCOc1ccc(NC(=O)C(c2ccccn2)N(C(=O)CCl)c2ccc(OC)cc2)cc1 (configuration not stated)	89.1µM	-	2µM	-	?
O=C(NC(=S)Nc1ccc(S(=O)(=O)Nc2nccs2)cc1)c1ccc(F)c(F)c1	-	-	?	?	-
COc1ccc2cc3c(N)nn(C(=O)c4ccc(OC)c(OC)c4)c3nc2c1	-	-	?	-	79µM
SMILES	JMJD2A Tudor	L3MBTL1 block	G9a block	HP1b binding inh	BAZ2B inh
C=CCc1ccccc1OCC(O)CN1CCN(c2ccccc2F)CC1 (configuration not stated)	-	-	?	-	-
Cc1cccc(NC(=O)c2oc3ccc(S(=O)(=O)N4CCC5(CC4)OCCO5)cc3c2C)c1C	-	.	?	-	-
Cc1cccc(-c2nsc(SCC(=O)Nc3nccs3)n2)c1	?	-	10µM	-	-
O=C(c1cccs1)N1CCCc2cc(NS(=O)(=O)c3ccc(Br)cc3)ccc21	-	.	-	-	-
O=C(NCc1ccccc1Cl)C(=O)NCC(c1cccs1)S(=O)(=O)c1ccccc1 (configuration not stated)	-	.	-	-	-
CC1CC(C)CN(C(=O)c2cccc(S(=O)(=O)Nc3cc(C(F)(F)F)ccc3Cl)c2)C1 (configuration not stated)	-	-	?	-	79.4µM
O=C1CN(S(=O)(=O)c2cccc(C(=O)O)c2)c2ccccc2N1	-	.	50.1µM	-	-
COc1ccc(CC(=O)NCC(c2cccs2)S(=O)(=O)c2ccc(Cl)cc2)cc1 (configuration not stated)	18µM	.	8.9µM	10µM	?
COC(=O)c1ccc(OCC2c3cc(OC)c(OC)cc3CCN2C(=O)c2ccco2)cc1 (configuration not stated)	?	-	50.1µM	-	?
